Reference: PubChem BioAssay (NCI)
About 83,000 compounds went through this panel and 20% of them were active in at least one assay; those are over-represented in the sample as a whole.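 Note: values are percent growth. 100 is the growth of untreated cells, values between 100 and 0 indicate rising inhibition; between -100 and 0 indicates cell death.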 A number with no mark means an inactive call. The source made the active and inactive calls. How the source made its calls: active means growth percent below 10; inactive means the rest.

Assays:
Assay in all cases: NCI-60 one-dose screen, 48 h (100 = growth as untreated, 0 = no growth, -100 = all killed)
NCI-H522 lung = conditions: 10 µM unless noted
COLO 205 colon = conditions: 10 µM
SNB-19 CNS = conditions: 10 µM unless noted
U251 CNS = conditions: 10 µM unless noted
SK-MEL-5 melanoma = conditions: 10 µM unless noted
SK-MEL-2 melanoma = conditions: 10 µM unless noted
EKVX NSCLC = conditions: 10 µM unless noted
SN12C renal = conditions: 10 µM unless noted
TK-10 renal = conditions: 10 µM unless noted
ACHN renal = conditions: 10 µM unless noted
CCRF-CEM leukemia = conditions: 10 µM unless noted
SR leukemia = conditions: 10 µM
IGROV1 ovarian = conditions: 10 µM
HS 578T breast = conditions: 10 µM unless noted
T-47D breast = conditions: 10 µM unless noted
MDA-MB-435 melanoma = conditions: 10 µM unless noted
HCT-116 colon = conditions: 10 µM unless noted
HOP-92 NSCLC = conditions: 10 µM unless noted

| SMILES | growth (NCI-H522 lung) | growth (COLO 205 colon) | growth (SNB-19 CNS) [%] | growth (U251 CNS) | growth (SK-MEL-5 melanoma) [%] | growth (SK-MEL-2 melanoma) [%] | growth (EKVX NSCLC) [%] | growth (SN12C renal) | growth (TK-10 renal) | growth (ACHN renal) | growth (CCRF-CEM leukemia) | growth (SR leukemia) | growth (IGROV1 ovarian) | growth (HS 578T breast) [%] | growth (T-47D breast) | growth (MDA-MB-435 melanoma) | growth (HCT-116 colon) | growth (HOP-92 NSCLC) [%] |
| --- | --- | --- | --- | --- | --- | --- | --- | --- | --- | --- | --- | --- | --- | --- | --- | --- | --- | --- |
| COc1ccc(OC)c(/C=C(/C)[N+](=O)[O-])c1 | -78.1% (active) | -38.9% (active) | 97.6 | 26.7% | 64.6 | 56.4 | 83.9 | 32.3% | -19.1% (active) | -27.7% (active) | -2.22% (active) | -7.63% (active) | -24.8% (active) | 70.6 | 19.9% | 23.1% | -91.4% (active) | – |
| Cc1cc(CCl)c(C)cc1CCl | 55.5% | – | – | 40.2% | 70.1 | 70.1 | 106 | 30.9% | 37.3% | – | 19.7% | 11.9% | – | 81.7 | – | 76.5% | – | 79.3 |
| CC(=O)[O][Hg][CH2]C1(C)COC(C)([CH2][Hg][O]C(C)=O)CO1 (centres undefined) | -58.9% (active) | -77.4% (active) | 71.1 | -96.2% (active) | – | 63.2 | 57.9 | -87.1% (active) | – | 63.1% | -65.3% (active) | 9.98% (active) | -81% (active) | 84.3 | 4.43% (active) | -2.3% (active) | -86.2% (active) | – |
| C[CH2][Pb]([CH2]C)([CH2]C)[O]C(=O)c1ccc(N)cc1 | – | 92.5% | – | 77.4% | 39 | 39.3 | – | 77.2% | – | 70.7% | – | – | 61.9% | – | 47.6% | -72.9% (active) | 57.7% | – |
